Measured values taken from PubChem BioAssay (NCI).
This is part of a sample that, as a whole, favours compounds with a hit. Of some 83,000 tested, about 20% had one in any assay.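 Assay: single dose, 48 h. Readout: percent growth (0 = no net growth; negative = cell death). Active: <10.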 A number with no mark means an inactive call. Activity calls are given as the source filed them.

Assays:
Test in all cases: NCI-60 one-dose screen, 48 h (100 = growth as untreated, 0 = no growth, -100 = all killed)
[1] = system: NCI-H23 lung; settings: 10 µM unless noted
[2] = system: NCI-H226 lung; settings: 10 µM unless noted
[3] = system: NCI-H322M lung; settings: 10 µM unless noted
[4] = system: HOP-62 NSCLC; settings: 10 µM unless noted
[5] = system: NCI-H460 lung; settings: 10 µM unless noted
[6] = system: HOP-92 NSCLC; settings: 10 µM unless noted
[7] = system: NCI-H522 lung; settings: 10 µM unless noted
[8] = system: A549/ATCC NSCLC; settings: 10 µM unless noted
[9] = system: 786-0 renal; settings: 10 µM unless noted
[10] = system: COLO 205 colon; settings: 10 µM unless noted
[11] = system: DU-145 prostate; settings: 10 µM unless noted
[12] = system: K-562 leukemia; settings: 10 µM unless noted
[13] = system: MALME-3M melanoma; settings: 10 µM unless noted
[14] = system: MDA-MB-231 breast; settings: 10 µM unless noted
[15] = system: RXF 393 renal; settings: 10 µM unless noted
[16] = system: SF-268 CNS; settings: 10 µM unless noted
[17] = system: SF-295 CNS; settings: 10 µM unless noted
[18] = system: SF-539 CNS; settings: 10 µM unless noted
[19] = system: UACC-257 melanoma; settings: 10 µM
[20] = system: M14 melanoma; settings: 10 µM unless noted

| Compound | growth [1] | growth [2] | growth [3] | growth [4] | growth [5] | growth [6] | growth [7] | growth [8] | growth [9] | growth [10] | growth [11] | growth [12] | growth [13] | growth [14] | growth [15] | growth [16] | growth [17] | growth [18] | growth [19] | growth [20] |
| --- | --- | --- | --- | --- | --- | --- | --- | --- | --- | --- | --- | --- | --- | --- | --- | --- | --- | --- | --- | --- |
| c1ccc(-c2n(Cc3ccc4ccccc4c3)c3c4ccccc4c4ccccc4c3[n+]2Cc2ccc3ccccc3c2)cc1 | -79.9% (active) | -74% (active) | -80.1% (active) | -69.2% (active) | -62.9% (active) | -77% (active) | -74.9% (active) | -69.2% (active) | -67% (active) | -59.5% (active) | -94.4% (active) | -45% (active) | -81.4% (active) | -79% (active) | -83.2% (active) | -63.6% (active) | -87.1% (active) | -81.8% (active) | -38.2% (active) | -64.6% (active) |
| C#C[C@]1(O)CC[C@H]2[C@@H]3CC=C4c5sc(Nc6cc(Cl)ccn6)nc5CC[C@]4(C)[C@H]3CC[C@@]21C | 35.4% | 22.9% | 59.3% | 14.1% | 13.5% | 18.4% | 30.2% | 37.5% | -70.8% (active) | 21.2% | 42.5% | 7.33% (active) | -21.9% (active) | 32.6% | -52.8% (active) | 10.7% | -68.7% (active) | -53.2% (active) | -35.3% (active) | -51.8% (active) |
| O=C(/C=C1\C=CN(CCCCO)c2ccccc21)n1ccc2ccccc21 | 101% | 86.4% | 102% | 84.2% | 103% | 98.4% | 99.7% | 105% | 107% | 104% | 107% | 109% | 99.2% | 98.5% | 113% | 107% | 103% | 98.6% | 105% | 94.6% |
| COc1cc(O)c2c(c1)/C=C/C[C@H](O)[C@H](O)C(=O)/C=C\C[C@H](C)OC2=O | -1.38% (active) | 40.6% | 64% | 51.1% | 23.2% | -15.4% (active) | -61.3% (active) | 58.6% | 24.7% | -5.15% (active) | -2.78% (active) | 9.06% (active) | -20.3% (active) | -7.72% (active) | -56.9% (active) | 34.9% | 60.2% | -24.8% (active) | -19.7% (active) | -22.7% (active) |
| C/C=C/C=C1\C[C@H]2CO[C@H](O2)C1=O | 93.9% | 94.9% | 93.7% | 96.9% | 104% | 96.4% | 95.6% | 98.2% | 102% | 117% | 106% | 56.8% | 102% | 105% | 104% | 105% | 106% | 102% | 90.8% | 85.4% |
| C=CCn1c(SCC(=O)Nc2ccc(OC)cc2)nnc1-c1ccc(Cl)cc1 | 81.1% | 88.8% | 96.4% | 101% | 104% | 68.8% | 83.4% | 103% | 104% | 107% | 99.5% | 89.6% | 89.9% | 85.3% | 86.6% | 90.6% | 98.1% | 94.8% | 97.1% | 96.3% |
| COc1ccc(S(=O)(=O)n2cc(C=O)c3ccccc32)c(OC)c1 | 79.4% | 70.6% | 102% | 77.9% | 98.5% | 43.3% | 97.7% | 93.2% | 94.2% | 108% | 103% | 14.4% | 79.7% | 95.5% | 95.3% | 73.6% | 99.9% | 78.6% | 82.5% | 52.8% |
| C#C[C@]1(O)CC[C@H]2[C@@H]3CC=C4c5sc(-c6ccc(OC)cc6)nc5CC[C@]4(C)[C@H]3CC[C@@]21C | 73.7% | 69.3% | 74.5% | 70.8% | 43.5% | 102% | 80.6% | 74.7% | 16.8% | 81.9% | 76.9% | 14.5% | 51% | 72.3% | -46.3% (active) | 58.9% | -36.6% (active) | 18.1% | 30.3% | 36.4% |
| CCOC(=O)Nc1ccc(-c2nc(-c3cccc(O)c3)c(-c3ccnc(Br)c3)[nH]2)cc1 | 31% | 40.6% | 54.7% | 25.2% | 37.6% | 38.3% | 25.1% | 16% | 20.5% | 43.6% | 57.7% | 12.5% | 32.4% | 39.3% | -9.56% (active) | 39.9% | -14% (active) | 38.2% | 38.7% | 35.1% |
| COc1cc(CNC(=O)/C=C/c2ccccc2)ccc1OCC(=O)NO | 103% | 97.4% | 103% | 102% | 109% | 98.4% | 89.9% | 101% | 103% | 102% | 103% | 88.9% | 84.9% | 98.4% | 111% | 101% | 102% | 100% | 91.5% | 100% |
| COc1ccc(-c2ccnc3c(C#N)c(Nc4ccccc4)nn23)cc1OC | 93% | 62.6% | 91.2% | 86.5% | 92.8% | -0.0748% (active) | 81.4% | 85.4% | 85.7% | 97.1% | 93.9% | 93.6% | 110% | 64.2% | 15.8% | 86.4% | 93.2% | 78.8% | 104% | 117% |
| O=C(Nc1cccc(Cl)c1)Nc1nc2ccc([N+](=O)[O-])cc2s1 | -20.9% (active) | -7.2% (active) | 8.75% (active) | -1.84% (active) | 2.75% (active) | -11.9% (active) | 2.99% (active) | 10% | 8.65% (active) | -54.2% (active) | 15.2% | 4.51% (active) | -9.22% (active) | -9.3% (active) | -26.4% (active) | 9.76% (active) | -68.9% (active) | 7.66% (active) | -15.2% (active) | 0.118% (active) |
| CCC(=O)Nc1ccc(-c2nc(-c3cccc(O)c3)c(-c3ccnc(Br)c3)[nH]2)cc1 | 86% | 74.2% | 73.9% | 75% | 20.9% | 57.5% | 57.8% | 83.6% | 46.8% | 80.4% | 56% | 32.8% | 59.8% | 71.8% | -4.84% (active) | 82.1% | 45.8% | 57.1% | 64.1% | 66.7% |
| COc1cc(/C=C/C(=O)c2ccc(N3CCN(C)CC3)cc2)ccc1F | 84.4% | 67.3% | 84.2% | 86.4% | 102% | 54.3% | 97.2% | 76.7% | 88.4% | 64.9% | 88.3% | 7.19% (active) | 103% | 103% | 98.2% | 97.8% | 92.5% | 65.6% | 89.8% | 73.6% |
| Oc1ccc(-c2nnc(SCc3ccc(O)c4ncccc34)o2)cc1 | 13.4% | 8.78% (active) | 19.8% | 13.9% | 2.22% (active) | -15.9% (active) | 11.4% | 15.2% | 20.5% | 46.2% | 21.2% | 14.2% | 18.7% | 24.5% | -3.04% (active) | 15.9% | 0.187% (active) | 13.8% | 1.45% (active) | 0.609% (active) |
| O=C(NNc1nc2cc(F)ccc2n2cncc12)c1cnccn1 | 37.4% | 44.6% | 25.4% | 36.1% | 4.66% (active) | 63.7% | 24.3% | 22.2% | 10% | 19.5% | 26.6% | 23.9% | 29.5% | 34.1% | 68.6% | 28.3% | 0.0659% (active) | 30.1% | 36.5% | 0.271% (active) |
